Source: PubChem BioAssay
The sample as a whole holds a higher share of hits than the screen did.
GIRK2 activator: Activates human GIRK2-containing potassium channels | P48051 | HEK293 GIRK2/NPY4 cells, thallium flux fluorescence | activation (% efficacy), % for hits at 37.5 µM | 34,000 tested, under 10 active;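 active = primary screen hit, no activity in plain HEK293 cells, and in GIRK2-only cells above 5% efficacy rising with concentration; inactive = the rest, including fluorescent compounds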;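 note: efficacy is normalized control-subtracted fluorescence 15 s after thallium addition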
Target sequence (P48051 whole entry, looked up): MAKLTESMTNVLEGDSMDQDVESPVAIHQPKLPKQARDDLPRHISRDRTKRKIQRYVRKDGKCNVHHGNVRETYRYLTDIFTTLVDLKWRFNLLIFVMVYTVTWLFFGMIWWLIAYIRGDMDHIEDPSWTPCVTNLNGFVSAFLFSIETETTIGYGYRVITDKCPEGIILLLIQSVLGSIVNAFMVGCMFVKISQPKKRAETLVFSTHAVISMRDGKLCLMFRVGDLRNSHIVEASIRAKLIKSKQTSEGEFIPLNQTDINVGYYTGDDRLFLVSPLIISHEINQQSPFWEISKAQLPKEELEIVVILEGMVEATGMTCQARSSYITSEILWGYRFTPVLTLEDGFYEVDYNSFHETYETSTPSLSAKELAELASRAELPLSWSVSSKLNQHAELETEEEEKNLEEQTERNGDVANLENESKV
GluA2 TARP mod: modulates AMPAR-stargazin complexes; calls only at 30 µM; 3.5% of 40,000 active; O88602+P19491; HEK293 GluA2+stargazin, membrane potential dye (FDSS), glutamate EC50; hits were called plate by plate, in both directions;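 active = any of four per-well response measures lying three or more SD from its plate-wide compound average, in either direction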
Starred values were filed as active, the others as inactive; i = inactive; x = no result shown; + = active, no number.

SMILES | GIRK2 activator | GluA2 TARP mod
Cn1nc(C2CCCN(C(=O)c3ccc4ncsc4c3)C2)n(-c2ccccc2)c1=O (configuration not stated) | i | i
Cn1c(=O)[nH]c(=O)c2c1nc(N1CCN(CC(N)=O)CC1)n2Cc1cccc(Cl)c1 | x | i
Cc1cc(C)c(NC(=O)Cc2csc(SCC(=O)c3ccc4c(c3)OCO4)n2)c(C)c1 | i | x
Cc1nc2nc(-c3ccc(O)cc3)cc(C(=O)O)c2[nH]1 | i | i
c1coc(CNc2nc(N3CCCCC3)nc3ccccc23)c1 | x | +
CCNC(=O)N1CCN(Cc2nc(-c3cccs3)cs2)CC1 | i | i
O=C(COc1ccccc1)NCCOc1ccc2nnc(-c3cccc(F)c3)n2n1 | x | i
Cc1ccc(N2CCCn3c2nc2c3c(=O)n(CC(=O)O)c(=O)n2C)cc1 | x | i
COC(=O)c1scc(-c2ccccc2)c1S(=O)(=O)N1CCN(Cc2ccccc2)CC1 | x | +
Cc1c(C)c(C)c(S(=O)(=O)NCCC(O)c2ccco2)c(C)c1C (configuration not stated) | i | +
Cc1ccc(S(=O)(=O)CCCC(=O)N(CCN(C)C)c2nc3c(C)cccc3s2)cc1 | i | i
COc1ccc(-c2ccc(C#N)c(SCc3ccc(C#N)cc3)n2)cc1 | i | i
O=C(NCC(O)c1ccc(C(F)(F)F)cc1)C1CC1 (configuration not stated) | i | x
Cc1nc2ccc(NC(=O)c3ccc(S(=O)(=O)C(C)C)cc3)cc2s1 | x | +
CSc1ccccc1CN1CCC(CNC(=O)c2cnc3ccccc3n2)CC1 | i | i
Cn1nccc1-c1nnc(NC(=O)c2ccc(Br)o2)o1 | i | +
O=C(NCCOc1ccc(-c2cccs2)nn1)c1cccc2ccccc12 | i | i
CCOc1cccc2cc(S(=O)(=O)c3ccc(F)c(Cl)c3)c(=O)oc12 | i | i
N#Cc1ccsc1NC(=O)CCCS(=O)(=O)c1ccccc1 | i | +
O=C(CCCCn1c(=O)c2ccccc2n(CC(=O)NC2CCCCC2)c1=O)NC1CCCCC1 | i | +
CCN(C(=O)Cn1cc(-c2ccc(C)cc2)c(N2CCOCC2)n1)c1cccc(C)c1 | i | x
CCOc1ccc(Cl)cc1S(=O)(=O)N1CCCC(C)C1 (configuration not stated) | x | +
O=C(c1cccc(C(F)(F)F)c1)N(CCN1CCOCC1)c1nc2ccccc2s1 | i | i
CCN(CC)c1cc(C)nc(Nc2ccc(NC(=O)C(C)(C)C)cc2)n1 | i | +
O=S(=O)(NCC(O)c1ccc(C(F)(F)F)cc1)c1ccc(F)c(Cl)c1 (configuration not stated) | i | +
SMILES | GIRK2 activator | GluA2 TARP mod
COc1cccc(N2C(=O)c3cccc4c(N5CCCCCC5)ccc(c34)C2=O)c1 | x | i
OCCCc1nc2ccccc2n1Cc1ccc(F)cc1 | x | i
O=C(CCCS(=O)(=O)c1ccc(Cl)cc1)Nc1nc(-c2cc([N+](=O)[O-])cs2)cs1 | x | i
COc1cc(/C=C2\Oc3cc(OC(=O)c4c(OC)cccc4OC)ccc3C2=O)cc(OC)c1OC | x | i
Cc1ccc(S(=O)(=O)NC2CC(C)(C)NC(C)(C)C2)cc1 | x | i
N=c1sc(/C=C2\C=Nc3ccccc32)c(O)n1-c1nccs1 | x | +
CCC1(C)CC(CCN(Cc2ccccc2F)C(C)=O)(c2ccccc2)CCO1 (configuration not stated) | x | +
COC(=O)/C=C1\S/C(=N/Nc2nc(C)cc(C)n2)N(c2ccccc2)C1=O | i | x
CSc1ccccc1NC(=O)C(=O)NCC1CCN(C)CC1 | i | i
CN(C)S(=O)(=O)c1ccc(C(=O)Nc2ccc(CC(=O)N3CCCC3)cc2)cc1 | i | x
CCn1nccc1C(=O)Nc1sc2c(c1C(N)=O)CCN(C(C)=O)C2 | i | i
Cn1c(=O)c2c(nc(NCc3ccccc3)n2CC(=O)N=Nc2c(O)[nH]c3ccccc23)n(C)c1=O | x | +
O=C(NCCc1cccs1)c1nnn(-c2ccccc2Cl)c1-c1ccncc1 | i | +
CC(C)Sc1cccc(C(=O)Nc2nnc(-c3cccs3)o2)c1 | x | i
CCN(CC)C(=O)Cn1cc(C(=O)C(=O)N2CCN(Cc3ccccc3)CC2)c2ccccc21 | x | i
CC(C)(C)c1csc(CN2CCN(S(=O)(=O)c3ccc(F)cc3F)CC2)n1 | i | i
COCCn1nc(-c2ccc(Cl)cc2)ccc1=O | i | i
O=C(Nc1nc2ccc([N+](=O)[O-])cc2s1)c1ccc(S(=O)(=O)N2CCCCC2)cc1 | x | i
Cc1ccc(-c2csc(NC(=O)C3CCCN(S(C)(=O)=O)C3)n2)cc1 (configuration not stated) | i | i
CCOC(=O)c1sc(NC(=O)C2CCCN2S(C)(=O)=O)c(C(=O)OCC)c1C (configuration not stated) | i | i
CCCCN(C(=O)c1cc2c(=O)n(C)c(=O)n(C)c2s1)c1ccccc1 | i | +
CC1CCCCN1c1ccc(N2CCN(C(=O)/C=C/c3ccco3)CC2)nn1 (configuration not stated) | i | i
